HepG2 tox: kills HepG2 cells in TGF-b inhibitor counter-screen | HepG2 CAGA-GFP viability, ATP luminescence, 18 h | 0.76% of 410,000 active | AID 588856 | Potency, µM (titrated, usually from 46.1 µM), for the others: top-dose activity change, negative = cytotoxicity, most hits filed as cytotoxic; further: potency means the concentration at half of the fitted maximal effect
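CellTiter-Glo luminescence gave cytotoxicity after 18 hours at 37 degrees C. The cells were HepG2 CAGA-GFP in 1% FBS DMEM, stimulated with 500 pg/mL TGF-beta after compound addition. %Activity was normalised to no-cell wells (complete cell-killing) and DMSO (no toxicity), and curves were fitted and classified.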
S-ASM inh: blocks human secretory acid sphingomyelinase. P17405. placental ASM, HMU-PC fluorogenic substrate, 60 min. Potency, µM (highest dose often 57.5 µM), for inactives: at the top dose activity change, negative = inhibition, usual class: inhibitors. 0.006% of 340,000 active. AID 504937; further: potency means the concentration at half of the fitted maximal effect
Target sequence (P17405 47-631 limits assumed): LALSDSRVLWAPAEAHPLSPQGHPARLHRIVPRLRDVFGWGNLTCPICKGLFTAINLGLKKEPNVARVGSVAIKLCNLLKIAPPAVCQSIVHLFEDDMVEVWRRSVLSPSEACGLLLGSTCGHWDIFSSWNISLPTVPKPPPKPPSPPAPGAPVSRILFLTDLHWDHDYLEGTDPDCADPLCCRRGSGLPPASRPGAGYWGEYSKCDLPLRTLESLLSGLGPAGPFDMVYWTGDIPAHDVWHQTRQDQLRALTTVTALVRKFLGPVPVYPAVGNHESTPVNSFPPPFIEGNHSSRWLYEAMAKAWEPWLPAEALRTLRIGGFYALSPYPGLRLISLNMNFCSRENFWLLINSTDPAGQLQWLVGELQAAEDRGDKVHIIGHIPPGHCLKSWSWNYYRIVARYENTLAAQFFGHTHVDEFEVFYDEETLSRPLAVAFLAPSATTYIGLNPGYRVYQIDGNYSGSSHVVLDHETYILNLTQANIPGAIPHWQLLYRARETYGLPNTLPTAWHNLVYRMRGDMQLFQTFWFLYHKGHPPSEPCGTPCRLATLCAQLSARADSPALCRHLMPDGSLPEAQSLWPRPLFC
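Steps: dispense placental human ASM, pin compound, wait 10 min at room temperature, add HMU-PC0 substrate at 9 uM final, incubate 60 min at 37 °C, add stop solution raising pH to 10, read fluorescence.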
IL-1B inflam inh: inhibitors of inflammasome signaling (IL-1 beta secretion); THP-1 LPS/ATP IL-1B secretion, AlphaLISA, 16 h; hits give low values; activity change, % at 57.5 µM; 4.7% of 360,000 active; AID 743279; in the data active means activity change below about -50%; inconclusive means mostly about -30% to -49%; further: on the % scale 0 is the no-effect control and ±100 the full control effect
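THP-1 cells pretreated 1 hr with compounds (up to 57.5 uM final), then stimulated with LPS (250 ng/mL final) plus ATP (1.25 mM final); secreted IL-1B measured by AlphaLISA after 16 hr, decreased signal indicating inhibition.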
DT40 TDP1 no CPT: qHTS for Inhibitors of human tyrosyl-DNA phosphodiesterase 1 (TDP1): qHTS in cells in absence of CPT. DT40 Tdp1-/- hTDP1 cells, no CPT, ATP luminescence, 48 h. Potency, µM (titrated, usually from 46.2 µM), inactives show top-dose activity change, negative = growth inhibition, usual class: inhibitors. 15% of 420,000 active; further: potency means the concentration at half of the fitted maximal effect; on the % scale 0 is the no-effect control and ±100 the full control effect; nearly all actives have a fitted effect of over 55% in size
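Growth kinetics read by CellTiter-Glo luminescence after ≥48 hr at 37 °C. Cells: DT40 Tdp1-/- stably carrying human TDP1, 400 per well, compound exposure in the absence of CPT (DMSO vehicle).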
TGFb SMAD3 inh: blocks TGF-b signaling. HepG2 CAGA-GFP TGF-b/SMAD3 reporter, GFP fluorescence, 18 h; TGF-beta stimulated, 500 pg/mL final. Potency, µM (series often up to 46.1 µM), for the others: top-dose activity, negative = inhibition, actives largely listed as inhibitors. 1.2% of 410,000 active. AID 588855; further: potency means the concentration at half of the fitted maximal effect; on the % scale 0 is the no-effect control and ±100 the full control effect; nearly all actives have a fitted effect of over 65% in size
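Inhibition was scored as loss of TGF-beta-induced (500 pg/mL final, 18 hours, 37 degrees C) GFP in HEPG2 cells carrying a CAGA-GFP reporter, in DMEM with 1% FBS. Well GFP was summed per cell; Activity was normalised to unstimulated and stimulated DMSO wells, then concentration-response fitting.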
DT40 TDP1 CPT: DT40-hTDP1 cell growth loss with CPT; 12% of 420,000 active; AID 686979; Potency, µM (top dose mostly 46.2 µM), inactives show top-dose activity change, negative = growth inhibition, actives largely listed as inhibitors; chicken DT40 Tdp1-/-;hTDP1 cells + 20 nM CPT, ATP luminescence, 48 h; further: potency means the concentration at half of the fitted maximal effect; on the % scale 0 is the no-effect control and ±100 the full control effect; nearly all actives have a fitted effect of over 55% in size
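Cell growth measured by CellTiter-Glo luminescence after a minimum 48 h, 37 C compound exposure with 20 nM CPT in Tdp1-knockout DT40 cells stably expressing hTDP1, seeded 400/well; qHTS titration format.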
Numbers without * were called inactive; i = inactive; ? = inconclusive; . = no result shown. The list is not random: actives were taken first. Their share in the collection is about 19%. Unless noted, the call rests on the fitted dose curve; in most records, active means well fitted curve in the direction sought with a large enough effect; inconclusive means small, poorly fitted or top-dose-only effect, or another doubt; inactive means no such curve, though single readings can be large; an effect the other way counts as inactive or inconclusive.

SMILES	HepG2 tox	S-ASM inh	IL-1B inflam inh	DT40 TDP1 no CPT	TGFb SMAD3 inh	DT40 TDP1 CPT
O=C(CN1C(=O)NC2(CCCC2)C1=O)OCCOc1cccc(Br)c1	-4.9%	-3.4%	-60.1*	?	-8.8%	?
Cc1nc2n(c(=O)c1CCN1CCC(c3noc4cc(F)ccc34)CC1)CCC[C@H]2O	.	.	.	0.531µM*	.	0.0944µM*
C/C(Cn1cnc([N+](=O)[O-])n1)=N\NC(=O)c1ccc(F)cc1	-42.3%	2.5%	-0.1	-16.4%	-3.2%	6.8%
COc1cc(-c2noc(-c3ccc(N4CCN(C)CC4)c([N+](=O)[O-])c3)n2)cc(OC)c1OC	1.5%	.	.	3.26µM*	-0.5%	3.26µM*
CN(C)c1ccc(/C=C/c2c(Br)cnc3ccccc23)cc1	-12.4%	.	.	?	1.3%	?
CC(=O)N1CCN(C(=O)/C(C#N)=C/c2ccc3c(c2)OCO3)CC1	-14.1%	1.6%	1.8	4.6%	-2.5%	3.7%
N#Cc1cc2cc(Cl)ccc2[nH]c1=O	.	.	25.0	-12.8%	.	-7.3%
Cc1ccc(N2CC(C(=O)N3CCC(C(=O)Nc4nnc(C(C)C)s4)CC3)CC2=O)cc1 (stereo unspecified)	-2.2%	-2.1%	-20.8	?	-6.9%	-14.6%
COc1ccc(CN2CCN(C(=O)c3ccccc3C(=O)c3ccccc3)CC2)cc1OC	-5.8%	-1.0%	8.5	-19.3%	-8.8%	?
CC1=NN(c2nc(-c3ccc(C)cc3)cs2)C(=O)C1N=Nc1ccc2ccccc2c1 (stereo unspecified)	-5.7%	-10.6%	18.7	?	2.9%	?
O=C(Nc1ccccc1)Nc1ccc(-n2ccc(C(F)(F)F)n2)cc1	5.8%	-0.1%	?	18.4µM*	14.3%	?
COc1ccc(CNC(=O)COC(=O)c2[nH]c(C)c(C(C)=O)c2C)cc1OC	-18.4%	-2.5%	25.4	-15.4%	11.5%	-1.5%
CCCc1nc2c(C)cc(Br)cn2c1Cc1ccccc1C(F)(F)F	10µM*	.	39.0	23.1µM*	?	23.1µM*
O=C(CNC(=O)N1CC(=O)Nc2ccccc21)Nc1nccs1	8.6%	8.6%	43.9	11.8%	-7.3%	-0.7%
COc1cccc(CNC(=O)c2cc3cc(C)ccc3n2C)c1	-3.0%	.	.	-14.7%	6.1%	-14.6%
Cc1cccc(C)c1-n1ncc(C(=O)NCCCN2CCC(C)CC2)c1C1CCN(C(=O)OC(C)(C)C)CC1	5.1%	.	.	20.6µM*	2.0%	?
c1ccc(-n2cc(CNCCc3cscn3)c(-c3ccc4c(c3)OCO4)n2)cc1	-29.5%	-2.4%	-72.5*	23.1µM*	1.2%	?
COc1ccc(-c2nnc(C3CCN(C(=O)c4ccccc4F)CC3)o2)cc1	-28.1%	.	.	4.61µM*	?	5.17µM*
COc1ccccc1CN1CCN(Cc2nc(-c3ccc(C)cc3)oc2C)CC1	1.0%	0.2%	0.0	?	?	20.6µM*
Cc1ccc(CNC(=O)C2CCCN(Cc3nc(-c4cccc(C)c4)oc3C)C2)cc1 (stereo unspecified)	15.8µM*	.	.	?	?	18.4µM*
Cc1nc2ccccc2nc1OCc1cccc(Cl)c1	-43.4%	-5.1%	19.3	14.6µM*	11.2µM*	?

Assay outcomes from PubChem BioAssay.
